Targets with a hit are over-represented here; the source holds about 7,900 in all. About 0.6% of all pairs of compound and target were hits. Unmarked numbers belong to inactive results.
Experiments:
Assay in all cases: log2 fold change, soluble protein after heating vs DMSO (PISA); higher = thermal stabilisation; K562 cells, 10 uM, 30 min; active = over 0.2 and 3.5 SD of the protein, either way, in both replicates (recomputed)
erlotinib = compound: C#Cc1cccc(Nc2ncnc3cc(OCCOC)c(OCCOC)cc23)c1 [erlotinib]
Outline: (§1)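 K562 cells (2×10^6 cells/mL) were treated with 10 μM compound for 30 min, and aliquots were heated for 3 min over 48°C-58°C. Pooled aliquots were extracted in PBS with 0.5% NP-40 at 4°C, and the supernatant after 21,000xg for 90 min was measured by TMTpro 16plex LC-MS/MS with channel sums equalised. Reported thermal stability, relative to control samples and from duplicates, is a log2 fold change.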

[1] = compound: C/C(=N\NC(=O)C1=CC(=CC=C1)S(=O)(=O)N2CCOCC2)/C3=C(C=CC(=C3)Cl)O
Outline: as §1

[2] = compound: C1=CC(=C(C=C1Cl)C2=NC3=NC=CN=C3C(=N2)NC4=CC=NC=C4)F
Outline: as §1

[3] = compound: C1=CC(=CC=C1C2=NC3=C(N2)C=C(C=C3)C(=O)N)OC4=CC=C(C=C4)Cl
Outline: as §1

[4] = compound: C1=CC2=C(C=CC(=C2)/C=C\3/C(=O)NC(=NCC4=CC=CS4)S3)N=C1
Outline: as §1

[5] = compound: C1=CC2=NC=CN=C2C=C1/C=C/3\C(=O)NC(=O)S3
Outline: as §1

[6] = compound: C1=CC=C(C=C1)C2=NC(=C(N2)C3=CC=NC=C3)C4=CC(=C(C=C4)Cl)O
Outline: as §1

[7] = compound: C1=CC=C2C(=C1)C3=NNC4=CC=CC(=C43)C2=O
Outline: as §1

[8] = compound: C1CCN(C1)C(=O)NC2=CC=CC(=C2)NC3=NC=C(C(=N3)NCCC4=CN=CN4)Br
Outline: as §1

[9] = compound: C1CN(CCC1(CC2=CC=C(C=C2)Cl)N)C3=NC=NC4=C3C=CN4
Outline: as §1

IRAK-1-4 Inhibitor I = compound: C1COCCN1CCN2C3=CC=CC=C3N=C2NC(=O)C4=CC(=CC=C4)[N+](=O)[O-] [IRAK-1-4 Inhibitor I]
Outline: as §1

ibrutinib = compound: C=CC(=O)N1CCC[C@@H](n2nc(-c3ccc(Oc4ccccc4)cc3)c3c(N)ncnc32)C1 [ibrutinib]
Outline: as §1

[10] = compound: CC(=O)c1cnc2ccc(-c3cc(Cl)c(O)c(Cl)c3)nc2c1N[C@H]1CC[C@H](CN(C)C)CC1
Outline: as §1

ralimetinib = compound: CC(C)(C)Cn1c(N)nc2ccc(-c3[nH]c(C(C)(C)C)nc3-c3ccc(F)cc3)nc21 [ralimetinib]
Outline: as §1

[11] = compound: CC(C)(O)CC(=O)NCCn1ccc2ncnc(Nc3ccc(Oc4cccc(C(F)(F)F)c4)c(Cl)c3)c21
Outline: as §1

[12] = compound: CC(C)C1=C2N=C(C=C(N2N=C1)NCC3=CC=CC=C3)NCCCCCCN
Outline: as §1

[13] = compound: CC(C)C[C@@H](C=O)NC(=O)[C@H](CC(C)C)NC(=O)[C@H](CC(C)C)NC(=O)OCc1ccccc1
Outline: as §1

pinometostat = compound: CC(C)N(C[C@H]1O[C@@H](n2cnc3c(N)ncnc32)[C@H](O)[C@@H]1O)[C@H]1C[C@@H](CCc2nc3cc(C(C)(C)C)ccc3[nH]2)C1 [pinometostat]
Outline: as §1

[14] = compound: CC1=C(C(CC(=O)N1)C2=CC=C(C=C2)C(F)(F)F)C(=O)NC3=C(C=C4C(=C3)C=NN4)F
Outline: as §1

[15] = compound: CC1=C(C2=C(C=C1)C(=O)C3=CC=CC=C3N2CCCN)C
Outline: as §1

Chain of UniProt Q14790 (Q14790 whole entry, looked up): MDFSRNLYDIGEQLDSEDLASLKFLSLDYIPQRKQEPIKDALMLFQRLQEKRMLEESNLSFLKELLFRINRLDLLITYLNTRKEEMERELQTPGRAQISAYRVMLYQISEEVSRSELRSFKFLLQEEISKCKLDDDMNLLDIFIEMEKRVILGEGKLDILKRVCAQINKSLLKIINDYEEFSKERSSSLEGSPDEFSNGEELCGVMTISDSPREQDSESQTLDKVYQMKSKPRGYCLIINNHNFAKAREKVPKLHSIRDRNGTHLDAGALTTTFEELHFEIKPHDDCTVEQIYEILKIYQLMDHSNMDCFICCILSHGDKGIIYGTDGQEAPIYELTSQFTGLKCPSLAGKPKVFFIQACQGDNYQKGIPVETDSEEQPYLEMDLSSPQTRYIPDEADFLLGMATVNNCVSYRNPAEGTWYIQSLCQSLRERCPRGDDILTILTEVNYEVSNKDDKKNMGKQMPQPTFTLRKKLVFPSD
Chain of UniProt Q8N4S0 (Q8N4S0 whole entry, looked up): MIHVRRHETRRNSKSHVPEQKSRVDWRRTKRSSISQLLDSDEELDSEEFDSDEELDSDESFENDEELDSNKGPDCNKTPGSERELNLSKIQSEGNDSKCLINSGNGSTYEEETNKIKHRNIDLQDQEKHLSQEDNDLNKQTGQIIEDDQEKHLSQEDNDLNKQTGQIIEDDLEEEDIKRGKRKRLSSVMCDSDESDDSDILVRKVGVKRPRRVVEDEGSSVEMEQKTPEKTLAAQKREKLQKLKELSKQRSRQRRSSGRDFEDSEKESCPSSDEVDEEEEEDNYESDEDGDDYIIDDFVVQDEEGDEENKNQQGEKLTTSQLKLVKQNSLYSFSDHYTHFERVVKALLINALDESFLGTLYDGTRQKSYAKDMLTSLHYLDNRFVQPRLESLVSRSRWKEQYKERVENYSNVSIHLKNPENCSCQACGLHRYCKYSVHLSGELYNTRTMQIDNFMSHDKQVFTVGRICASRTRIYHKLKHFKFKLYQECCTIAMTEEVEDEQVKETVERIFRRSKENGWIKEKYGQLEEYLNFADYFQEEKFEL
Chain of UniProt P48729 (P48729 whole entry, looked up): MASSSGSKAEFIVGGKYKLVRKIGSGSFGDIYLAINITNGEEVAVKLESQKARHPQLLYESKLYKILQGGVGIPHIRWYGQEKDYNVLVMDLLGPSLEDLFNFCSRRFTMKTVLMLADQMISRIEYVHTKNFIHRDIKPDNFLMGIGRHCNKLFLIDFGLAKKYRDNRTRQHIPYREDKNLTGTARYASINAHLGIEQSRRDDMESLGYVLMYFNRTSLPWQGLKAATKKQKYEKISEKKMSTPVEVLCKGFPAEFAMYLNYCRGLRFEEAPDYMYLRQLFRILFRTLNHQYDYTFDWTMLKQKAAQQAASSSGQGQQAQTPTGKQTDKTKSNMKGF
Chain of UniProt O43405 (O43405 whole entry, looked up): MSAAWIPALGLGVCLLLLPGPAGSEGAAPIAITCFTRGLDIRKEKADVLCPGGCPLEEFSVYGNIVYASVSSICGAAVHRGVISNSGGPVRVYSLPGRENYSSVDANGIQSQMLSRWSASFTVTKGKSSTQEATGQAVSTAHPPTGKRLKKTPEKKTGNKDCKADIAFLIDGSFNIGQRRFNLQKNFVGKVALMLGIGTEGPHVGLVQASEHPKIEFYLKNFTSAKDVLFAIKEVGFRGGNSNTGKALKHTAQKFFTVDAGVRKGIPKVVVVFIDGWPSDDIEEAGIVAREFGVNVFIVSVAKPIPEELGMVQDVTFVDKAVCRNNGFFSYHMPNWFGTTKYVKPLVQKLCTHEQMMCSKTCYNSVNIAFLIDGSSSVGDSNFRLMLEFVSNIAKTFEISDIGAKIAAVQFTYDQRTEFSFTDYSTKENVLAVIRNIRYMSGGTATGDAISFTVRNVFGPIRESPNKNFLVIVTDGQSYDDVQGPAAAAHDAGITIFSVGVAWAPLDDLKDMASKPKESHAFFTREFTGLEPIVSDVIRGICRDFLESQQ
Chain of UniProt A6NHX0 (A6NHX0 whole entry, looked up): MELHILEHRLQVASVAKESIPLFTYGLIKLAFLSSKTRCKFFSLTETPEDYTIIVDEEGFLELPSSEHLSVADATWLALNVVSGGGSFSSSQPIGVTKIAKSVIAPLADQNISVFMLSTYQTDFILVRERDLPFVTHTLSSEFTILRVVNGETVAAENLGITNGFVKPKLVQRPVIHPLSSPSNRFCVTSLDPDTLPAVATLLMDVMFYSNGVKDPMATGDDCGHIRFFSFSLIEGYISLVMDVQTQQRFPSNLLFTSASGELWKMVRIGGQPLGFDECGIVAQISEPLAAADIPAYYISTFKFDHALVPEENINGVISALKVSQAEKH
Chain of UniProt Q9UKF6 (Q9UKF6 whole entry, looked up): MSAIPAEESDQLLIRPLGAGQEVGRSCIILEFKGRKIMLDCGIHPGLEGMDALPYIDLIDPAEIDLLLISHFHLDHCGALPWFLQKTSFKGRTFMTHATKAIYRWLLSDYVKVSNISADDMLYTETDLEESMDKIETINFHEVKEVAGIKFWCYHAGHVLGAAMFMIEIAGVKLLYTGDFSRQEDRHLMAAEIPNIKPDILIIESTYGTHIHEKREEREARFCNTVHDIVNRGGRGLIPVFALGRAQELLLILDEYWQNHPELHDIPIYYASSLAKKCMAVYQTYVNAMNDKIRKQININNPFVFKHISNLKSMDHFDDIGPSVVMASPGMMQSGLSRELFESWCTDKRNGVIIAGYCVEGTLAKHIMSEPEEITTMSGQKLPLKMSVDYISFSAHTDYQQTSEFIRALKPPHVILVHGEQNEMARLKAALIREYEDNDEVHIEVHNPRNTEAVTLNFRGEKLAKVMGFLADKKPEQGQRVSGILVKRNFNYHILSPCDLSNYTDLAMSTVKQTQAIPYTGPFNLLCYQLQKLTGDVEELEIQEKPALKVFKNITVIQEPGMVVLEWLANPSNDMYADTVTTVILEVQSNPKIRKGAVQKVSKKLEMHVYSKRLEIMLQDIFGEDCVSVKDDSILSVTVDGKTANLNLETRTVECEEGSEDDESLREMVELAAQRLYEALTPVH
Chain of UniProt Q9ULV3 (Q9ULV3 whole entry, looked up): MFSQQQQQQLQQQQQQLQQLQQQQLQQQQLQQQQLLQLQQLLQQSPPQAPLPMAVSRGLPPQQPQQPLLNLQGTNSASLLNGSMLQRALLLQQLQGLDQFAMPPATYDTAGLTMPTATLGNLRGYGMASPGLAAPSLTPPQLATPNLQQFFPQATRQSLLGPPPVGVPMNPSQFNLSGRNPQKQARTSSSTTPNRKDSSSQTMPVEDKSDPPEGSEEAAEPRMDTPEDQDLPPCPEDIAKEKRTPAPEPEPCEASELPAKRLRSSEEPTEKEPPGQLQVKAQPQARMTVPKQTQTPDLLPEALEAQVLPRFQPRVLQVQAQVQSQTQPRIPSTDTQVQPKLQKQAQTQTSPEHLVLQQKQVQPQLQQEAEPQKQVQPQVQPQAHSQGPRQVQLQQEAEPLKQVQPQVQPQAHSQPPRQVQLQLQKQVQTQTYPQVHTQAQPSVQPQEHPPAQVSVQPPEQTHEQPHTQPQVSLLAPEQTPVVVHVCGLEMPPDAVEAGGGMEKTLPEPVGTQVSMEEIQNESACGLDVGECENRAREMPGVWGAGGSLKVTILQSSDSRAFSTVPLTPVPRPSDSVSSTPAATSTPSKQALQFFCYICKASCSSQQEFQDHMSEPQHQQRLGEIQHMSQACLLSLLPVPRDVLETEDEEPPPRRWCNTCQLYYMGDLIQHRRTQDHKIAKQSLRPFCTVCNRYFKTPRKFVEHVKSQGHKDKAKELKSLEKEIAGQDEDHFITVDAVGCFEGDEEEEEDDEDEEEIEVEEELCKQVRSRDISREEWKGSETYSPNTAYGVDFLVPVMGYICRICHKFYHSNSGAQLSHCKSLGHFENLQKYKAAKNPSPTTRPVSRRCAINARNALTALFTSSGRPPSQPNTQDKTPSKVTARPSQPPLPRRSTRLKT
Chain of UniProt P16152 (P16152 whole entry, looked up): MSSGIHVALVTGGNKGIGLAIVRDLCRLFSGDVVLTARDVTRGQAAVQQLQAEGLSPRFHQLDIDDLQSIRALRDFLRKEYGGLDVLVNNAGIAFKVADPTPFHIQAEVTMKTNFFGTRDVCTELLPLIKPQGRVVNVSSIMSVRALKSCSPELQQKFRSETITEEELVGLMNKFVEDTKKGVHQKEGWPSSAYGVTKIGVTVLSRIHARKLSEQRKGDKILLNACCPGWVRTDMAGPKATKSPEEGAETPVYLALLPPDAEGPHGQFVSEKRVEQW
Chain of UniProt P42574 (P42574 whole entry, looked up): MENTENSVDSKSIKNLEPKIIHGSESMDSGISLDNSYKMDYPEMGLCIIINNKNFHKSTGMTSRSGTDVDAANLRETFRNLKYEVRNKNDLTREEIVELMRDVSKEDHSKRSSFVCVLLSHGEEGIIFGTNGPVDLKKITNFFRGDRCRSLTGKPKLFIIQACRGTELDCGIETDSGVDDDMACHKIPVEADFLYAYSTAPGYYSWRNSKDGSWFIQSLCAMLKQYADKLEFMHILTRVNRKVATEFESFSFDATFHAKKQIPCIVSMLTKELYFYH
Chain of UniProt Q13137 (Q13137 whole entry, looked up): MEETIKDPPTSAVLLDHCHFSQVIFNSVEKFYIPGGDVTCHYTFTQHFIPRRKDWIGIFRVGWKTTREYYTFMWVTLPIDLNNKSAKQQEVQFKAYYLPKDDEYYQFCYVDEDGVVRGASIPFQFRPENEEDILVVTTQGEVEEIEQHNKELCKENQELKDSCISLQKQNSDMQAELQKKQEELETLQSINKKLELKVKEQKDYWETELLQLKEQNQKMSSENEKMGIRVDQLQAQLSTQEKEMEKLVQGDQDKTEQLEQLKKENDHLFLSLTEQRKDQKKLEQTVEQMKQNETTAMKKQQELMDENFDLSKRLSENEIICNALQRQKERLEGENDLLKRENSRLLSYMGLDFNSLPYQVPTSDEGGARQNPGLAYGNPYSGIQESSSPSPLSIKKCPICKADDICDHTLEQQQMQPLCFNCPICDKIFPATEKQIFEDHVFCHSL

| Target | log2 fold change (erlotinib) | log2 fold change [1] | log2 fold change [2] | log2 fold change [3] | log2 fold change [4] | log2 fold change [5] | log2 fold change [6] | log2 fold change [7] | log2 fold change [8] | log2 fold change [9] | log2 fold change (IRAK-1-4 Inhibitor I) | log2 fold change (ibrutinib) | log2 fold change [10] | log2 fold change (ralimetinib) | log2 fold change [11] | log2 fold change [12] | log2 fold change [13] | log2 fold change (pinometostat) | log2 fold change [14] | log2 fold change [15] |
| --- | --- | --- | --- | --- | --- | --- | --- | --- | --- | --- | --- | --- | --- | --- | --- | --- | --- | --- | --- | --- |
| CDK6 (UniProt Q00534) | -0.035 | 0 | -0.053 | 0.02 | 0.027 | 0.018 | -0.031 | 0.04 | 0.017 | -0.034 | -0.014 | 0.031 | 0.107 | 0.009 | -0.009 | -0.026 | 0.086 | 0.062 | 0.02 | -0.019 |
| CASTOR2 (UniProt A6NHX0) | -0.026 | 0.117 | 0.013 | 0.018 | -0.031 | 0.017 | 0.029 | -0.017 | -0.065 | -0.002 | 0.078 | 0.046 | 0.008 | -0.006 | 0.016 | 0.031 | 0.046 | -0.013 | -0.004 | 0.019 |
| CBR1 (UniProt P16152) | 0.011 | 0.066 | 0.115 | 0.008 | -0.009 | 0.028 | 0.186 | -0.038 | -0.027 | 0.057 | 0.023 | 0.009 | 0.031 | 0.097 | -0.007 | 0.061 | -0.088 | -0.035 | -0.009 | 0.028 |
| CDK13 (UniProt Q14004) | -0.064 | 0.039 | -0.147 | 0.028 | -0.126 | -0.014 | -0.012 | -0.212 | -0.006 | -0.129 | -0.05 | 0.024 | -0.52 (active) | 0.199 | 0.031 | -0.171 | 0.081 | 0.043 | 0.013 | -0.017 |
| COCH (UniProt O43405) | -0.083 | -0.028 | -0.044 | 0.007 | -0.098 | 0.007 | -0.002 | -0.072 | -0.043 | -0.101 | 0.001 | 0.058 | 0.045 | 0.041 | 0.331 (active) | 0.021 | -0.019 | 0.043 | -0.072 | -0.353 |
| CHAC2 (UniProt Q8WUX2) | 0.025 | -0.011 | 0.001 | -0.012 | -0.003 | -0.033 | -0.018 | 0.001 | -0.025 | 0.093 | 0.038 | -0.058 | -0.009 | -0.021 | 0.085 | 0.03 | 0 | 0.01 | -0.061 | -0.036 |
| CSNK1A1 (UniProt P48729) | 0.073 | 0.002 | -0.028 | -0.002 | -0.008 | 0.018 | -0.029 | -0.088 | 0.001 | -0.064 | -0.016 | 0.015 | -0.053 | 0.026 | -0.041 | -0.25 (active) | 0.145 | 0.112 | 0.038 | 0.028 |
| CALCOCO2 isoform 4 (UniProt Q13137) | -0.081 | 0.018 | -0.08 | 0.059 | 0.022 | -0.043 | -0.003 | -0.057 | -0.016 | -0.052 | 0.004 | -0.016 | -0.09 | 0.045 | -0.005 | -0.599 (active) | 0.115 | 0.054 | 0.045 | -0.065 |
| CASP8 isoform 9 (UniProt Q14790) | -0.008 | 0.056 | -0.055 | -0.023 | 0.021 | 0.052 | -0.078 | 0.104 | -0.051 | -0.014 | -0.056 | -0.027 | 0.098 | -0.058 | -0.092 | -0.264 | -0.025 | 0.124 | 0.028 | 0 |
| CSE1L (UniProt P55060) | -0.005 | 0.056 | 0.064 | -0.033 | 0 | 0.052 | 0.012 | -0.044 | 0.028 | -0.04 | 0.001 | -0.028 | 0.033 | -0.011 | -0.144 | -0.145 | -0.029 | -0.027 | -0.008 | -0.02 |
| CPSF3 (UniProt Q9UKF6) | 0.006 | 0.104 | 0.028 | 0 | -0.003 | 0.048 | 0 | -0.022 | -0.005 | -0.011 | -0.044 | -0.04 | 0.026 | -0.006 | 0.028 | -0.052 | 0.035 | 0.036 | -0.025 | -0.013 |
| CDC37L1 (UniProt Q7L3B6) | -0.069 | 0.008 | -0.007 | -0.035 | 0.054 | 0.068 | 0 | -0.012 | 0.203 | 0.357 | 0.004 | -0.018 | -0.012 | -0.059 | -0.118 | -0.004 | 0 | -0.015 | 0.062 | -0.281 |
| CIZ1 (UniProt Q9ULV3) | 0.002 | 0.024 | 0.032 | 0.069 | 0.009 | 0.083 | -0.092 | -0.085 | 0.034 | -0.016 | 0.013 | -0.03 | -0.044 | 0.056 | -0.056 | 0.035 | 0.053 | -0.02 | -0.02 | -0.248 (active) |
| CASP3 (UniProt P42574) | -0.014 | -0.021 | 0.238 | 0.006 | -0.005 | -0.001 | 0.086 | 0.015 | -0.028 | 0.093 | 0.074 | 0.008 | 0 | -0.022 | 0.043 | 0.048 | 0.067 | -0.076 | 0.011 | 0.05 |
| COPS3 (UniProt Q9UNS2) | -0.019 | 0.035 | 0.091 | 0.016 | 0.055 | 0.01 | -0.009 | 0.007 | 0.014 | 0.014 | 0.029 | 0.011 | -0.023 | -0.096 | -0.014 | 0.028 | -0.065 | -0.046 | -0.007 | -0.003 |
| CCDC82 (UniProt Q8N4S0) | -0.08 | 0.035 | 0.011 | -0.026 | -0.01 | 0.046 | -0.022 | -0.092 | -0.004 | 0.022 | -0.041 | 0.022 | -0.07 | -0.023 | 0.012 | 0 | 0.028 | -0.019 | 0.108 | -0.65 (active) |

Reference: the supplement of paper PMC10849652
